Results from ChEMBL document CHEMBL3988442, “University of Dundee, Small-Polar-MMV Screening Library” (2021).
Hit rate of the full screen: of about 69,000 compounds, about 950 (1.4%) showed an effect of 50% or more. The sample holds strong results, similar compounds and a random draw of the others, so the mix is not that of the screen.

tested on: Mycobacterium tuberculosis; assay: Cornell M. t heat shock assay; type: functional, organism-based; design: dose or concentration left out as unconfirmed; further: in the data most compounds retested in dose-response had high values

Structure (SMILES) | Percent Effect [%]
O=C(O)C(F)(F)F.O=C(O)C(F)(F)F.O=C(O)C(F)(F)F.O=C1C[C@H]2[C@@H](CCN2Cc2ccccn2)N1CCN1CCOCC1 | -15.17
N#Cc1cccc(CN2CC[C@@H]3[C@@H]2CC(=O)N3Cc2ccncc2)c1.O=C(O)C(F)(F)F.O=C(O)C(F)(F)F | 1.363
COCCn1c(-c2cccc(OC)c2)cnc1NC(=O)NCC(C)C | 22.14
Cc1cc2cc(C(=O)N3CC[C@H](O)[C@]4(CCCO4)C3)ccc2o1 | -15.2
Cc1noc(C)c1CN1CCc2ncnc(-c3cccnc3)c2CC1.O=C(O)C(F)(F)F.O=C(O)C(F)(F)F | 12.88
O=C(NCC1CC1)[C@@H]1CCO[C@@H]2CCN(CCc3ccccc3)C[C@H]21.O=C(O)C(F)(F)F | -21.47
COc1ccc(CN(C)C(=O)c2nnc(CN(C)C)o2)cc1 | -15.5
O=C(NCc1cccs1)[C@H]1CO[C@H]2CCN(C3CCCC3)C[C@H]2C1.O=C(O)C(F)(F)F | 16.16
O=C(O)C(F)(F)F.O=C(O)C(F)(F)F.O=C(O)C(F)(F)F.O=C1CO[C@@H]2CN(Cc3cccnc3)C[C@H]2N1Cc1ccncc1 | -18.69
OC(CN(Cc1ccccc1)Cc1ccccn1)c1cccs1 (configuration not stated) | 66.35
CC(CN1CCOCC1)OC(=O)c1ccccc1I.Cl (configuration not stated) | -19.16
COc1cccc(-c2cc(NCc3nccn3C)n(C)n2)c1 | 1.129
CCN1C(=O)C2(CCN(CCN(C)C)CC2)c2ccccc21.O=C(O)C(F)(F)F.O=C(O)C(F)(F)F | -13.81
O=C(O)C(F)(F)F.c1ccc(N2CCC3(CCCN(c4ncccn4)C3)C2)nc1 (configuration not stated) | -26.18
Cc1cc(NCCCC(F)(F)F)n2nc(C)cc2n1 | 87.73
CCN(Cc1cccc2c1OCO2)CC1CCCO1 (configuration not stated) | -23.06
Cc1nc(CN2CCCC(N(C)CCCc3ccccc3)C2)no1 (configuration not stated) | -1.488
O=C(O)C(F)(F)F.O=C(O)c1c(-c2cccnc2)ncc2c1CCN(CC1CCOC1)C2 (configuration not stated) | -9.377
CCc1cc(CN2C[C@H]3CC[C@@H]2CN(C2Cc4ccccc4C2)C3)on1 | 30.93
CCc1nc(-c2ccnc(N3CCNCC3)n2)no1.Cl.Cl | -8.056
O=C(Cc1ccsc1)N1C[C@@H]2OCCN(CC3CCCO3)[C@@H]2C1.O=C(O)C(F)(F)F (some centres not stated) | -30.31

Structure (SMILES) | Percent Effect [%]
CC(C)c1ncc2c(n1)CN(Cc1nc(Cc3ccccc3)no1)CC2 | 21.5
COc1cc([C@@H]2N[C@H](c3nccs3)Cc3ccsc32)cc(OC)c1OC | -5.187
COc1ccccc1CN1CC(OC)CN(C(=O)CC(C)C)CC1=O (configuration not stated) | -13.24
CN(C)S(=O)(=O)N1CC[C@]2(C[C@@H](Oc3cccnc3)CO2)C1.O=C(O)C(F)(F)F | -11.53
Cl.c1cncc(CNc2cncc(C3CCCN3)n2)c1 (configuration not stated) | -18.35
Cc1ccc2c(c1)CN(C(=O)c1ccncc1)C(CN(C)C)CO2.Cl (configuration not stated) | -12.12
O=C(O)C(F)(F)F.O=C(c1cccc(F)c1)N1CCC2(CC1)CC(N1CCOCC1)C2 | -0.407
Cc1c(C2N3C[C@]4(C)CN2C[C@](C)(C3)C4=O)[nH]c(=O)[nH]c1=O (some centres not stated) | 74.22
CCn1cc(NC(=O)CN2CCC(Oc3ccc(F)cc3)CC2)c(C)n1.Cl | -4.397
Cn1cc(CN2CC[C@@H]3[C@@H](CO[C@H]3CNC(=O)c3ccco3)C2)cn1.O=C(O)C(F)(F)F.O=C(O)C(F)(F)F | -15.87
Cc1ccc(-n2cc(CN3CCOCC3)c(-c3cccc(C)c3)n2)cc1 | 101.4
CC(C)c1nc(CC(=O)Nc2nc(CN3CCCCCC3)cs2)cs1 | 104.4
Cc1nc(C(=O)N[C@H]2COC[C@@H]2N2CCCCC2)cs1 | -0.7621
O=C(O)C(F)(F)F.O=C(c1ccncn1)N1CCC[C@]2(C[C@H](Oc3ncccc3F)CO2)C1 | -22.98
CN(C)CC(=O)N1CCc2sc(C(=O)N3CCOCC3)cc21 | 54.7
CN(Cc1ccccc1OC(F)(F)F)C(=O)C1CC1 | 6.346
O=C(N[C@H]1COC[C@@H]1N1CCCC1)c1c[nH]nc1C1CCCCC1 | 69.58
CSc1ccc(CNC(c2ccccc2F)c2nccn2C)cc1.Cl (configuration not stated) | 112.7
CCNc1ncc2c(n1)CN(c1cccc(OC)c1)C2=O | 4.456
COCCN1CCC2(CC1)CN(C(=O)c1ccccc1)CCO2.O=C(O)C(F)(F)F | -8.433
Cc1nc(C2(O)CCCNCC2)sc1CCOc1ccc(F)c(F)c1.Cl (configuration not stated) | -9.071

Structure (SMILES) | Percent Effect [%]
Cn1nccc1-c1nnn2c1COCC(CNC1CCOCC1)C2.O=C(O)C(F)(F)F.O=C(O)C(F)(F)F (configuration not stated) | 3.559
COc1cccc(CN2CCC3(CCN(C(=O)[C@H]4CCCO4)CC3)C2)c1.O=C(O)C(F)(F)F | -2.359
Cn1ccnc1C(NCc1ccccc1)c1ccc(F)cc1 (configuration not stated) | 113.8
CCc1c(C)nc(-n2nc(-c3cccs3)cc2N)[nH]c1=O | 106.4
Cc1cc(CN(C)CCC(O)c2ccccc2)nn1C (configuration not stated) | 0.01185
COc1ccc(C[C@H]2CN(C(=O)c3ccc(C)nc3)CC[C@@H]2OC)cc1.O=C(O)C(F)(F)F | -2.913
CCCC(O)CN1CCC(=O)N(CC2CC2)Cc2cc3c(cc21)OCO3 (configuration not stated) | 15.68
O=S(=O)(C1CC1)N1CCc2ncnc(-c3ccsc3)c2CC1 | -2.171
CCn1ccc(-c2cc(NCCCOc3cccc(C)c3)nc(C)n2)n1 | 104.2
CC(Cn1cncc1-c1cnn(Cc2ccccc2)c1)N1CCCCC1.Cl (configuration not stated) | -9.415
CCNc1ccnc(CN2CCCC2C(=O)Nc2nccs2)c1 (configuration not stated) | 13.04
Cc1[nH]nc2ncc(C(=O)N3CCN(CC(C)O)CC3)cc12.Cl (configuration not stated) | -10.49
COc1ccccc1[C@@H]1CN(Cc2ccncc2)C[C@H]1C(=O)O | 45.83
C[C@H]1C(=O)NC[C@H]2CN(CCc3ccccc3)C[C@H]21.O=C(O)C(F)(F)F | -3.474
CCc1cnc(N)nc1NC(C)c1cnn(C)c1 (configuration not stated) | -5.78
Cc1ccc(CN2CC[C@H](c3nnc(COc4ccc(F)cc4)o3)C2)o1 | 102.2
CC(C)(CO)CNC(=O)c1cc(-c2cc[nH]n2)n2ccccc12.O=C(O)C(F)(F)F | 10.76
NC(CC1CCCC1)c1ccc(Oc2ccccc2)cc1 (configuration not stated) | 102.825
COCCn1cc2c(n1)C(CNCc1cccc(OC)c1)OCC2.O=C(O)C(F)(F)F (configuration not stated) | -15.92
COc1ccc(C)cc1CN1CCC(c2cc3ncccc3cn2)CC1.Cl | 102.1
